# Out of some 340,000 compounds screened, about 210 (0.062%) were called active. Rule as the data show it: active = inhibition above about 30% (passing the limit was not always enough); inconclusive = no clear call, values can overlap the other calls. The full list was thinned out, with actives kept by preference.
# System: PvdQ acylase [Pseudomonas aeruginosa LESB58]
# Experiment: P. aeruginosa PvdQ acylase inhibitors, primary screen, biochemical, fluorescence, plate reader and imaging, single point (AID 488965);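 also: 0% = vehicle neutral wells and 100% = reference inhibitor wells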
# Settings: purified PvdQ acylase, at 10 µM, active compounds read high
row,Structure (SMILES),inhibition
1,CCCCN1CC(COc2ccccc2)Oc2cccc(F)c2S1(=O)=O (configuration not stated),-16% (inactive)
2,COc1ccc(OCC(=O)NN2Cc3ccccc3C2=N)cc1,7.9% (inactive)
3,CN1CCN(Cc2c(C(=O)N3CCc4ccccc4C3)nc3ccc(Cl)cn23)CC1,9.88% (inactive)
4,CC(C)=NN1C(=O)c2ccccc2NC1(C)C,-15.2% (inactive)
5,NS(=O)(=O)c1ccc(NC(=S)N2CCCC2)cc1,9.11% (inactive)
6,CCn1c(SCC(=O)Nc2ccc(OC)c(OC)c2)nnc1-c1c[nH]c2ccccc12,-5.34% (inactive)
7,CCCCCCNS(=O)(=O)c1ccccc1Br,-11.4% (inactive)
8,O=C(N/N=C/c1cccc(OC(=O)c2ccc([N+](=O)[O-])cc2)c1)c1cccnc1,-8.47% (inactive)
9,COc1cccc(C2=CC(=O)C[C@H](c3ccc(OC)c(OC)c3)C2)c1,-0.585% (inactive)
10,Cc1csc(NC(=O)Nc2ccccc2[N+](=O)[O-])n1,-8.58% (inactive)
11,O=C(NCc1cccnc1)c1cnc2ccccc2n1,-7.28% (inactive)
12,Cc1ccc(C(c2sc3nc(C)nn3c2O)N2CCN(c3ccc(F)cc3)CC2)cc1 (configuration not stated),-4.54% (inactive)
13,Cc1nnc(SCC(=O)N(C(C)C)C(C)C)nc1C,-17% (inactive)
14,Cc1nc2nc(C)c(CCC(=O)N3CCN(c4ccccc4)CC3)c(C)n2n1,-9.01% (inactive)
15,Cc1ccc(CNC(=O)CC(NC(=O)c2ccccc2)c2ccccc2)cc1 (configuration not stated),-6.05% (inactive)
16,Cn1cccc1C(C#N)c1ccccc1C#N (configuration not stated),56.5% (active)
17,CCOC(=O)C1CCN(C(=O)COc2cccc3ccccc23)CC1,-22% (inactive)
18,O=C(Nc1ccc(OCC(=O)N2CCOCC2)cc1)c1cc(F)c(F)cc1Cl,-15.7% (inactive)
19,CC(C)CC(COCc1ccc(Cl)cc1)N1CCN(C(=O)c2ccc(C(F)(F)F)cc2)CCC1=O (configuration not stated),-5.2% (inactive)
20,O=C(N/N=C/c1ccc(Cl)cc1)c1nc2ccc([N+](=O)[O-])cc2c(=O)[nH]1,-8.55% (inactive)
21,O=C(Nc1ccccc1C(=O)N1CCOCC1)c1ccc(CSc2ccccc2)cc1,-11.3% (inactive)
22,COc1ccc(-c2ocnc2C(=O)Nc2ccc3c(c2)CCC3)cc1,0.782% (inactive)
23,O=C1CN(C(=O)COC(=O)/C=C/c2ccc(F)cc2)c2ccccc2N1,-0.579% (inactive)

row,Structure (SMILES),inhibition
1,O=C(CN(c1ccccc1)S(=O)(=O)c1ccc(Cl)cc1)Nc1ccccc1C(=O)N1CCCC1,-7.63% (inactive)
2,COc1ccc(N(CC(=O)NCC2CCCO2)C(=O)CCC(=O)Nc2nccs2)c(OC)c1 (configuration not stated),0.881% (inactive)
3,CCOc1cccc(OCCCOc2cccc3cccnc23)c1,-17.7% (inactive)
4,COc1ccc(Cn2cc(CN3CCS(=O)(=O)N(Cc4ccc(-c5cccc(Cl)c5)cc4)C(C)C3=O)nn2)cc1 (configuration not stated),6.04% (inactive)
5,Cc1cc(NC(=O)Nc2ccccc2[N+](=O)[O-])no1,62.7% (active)
6,CC1CCCCC1NCC(=O)Nc1ccccc1C(=O)Nc1ccccc1 (configuration not stated),-4.86% (inactive)
7,CCC1([N+](=O)[O-])COC(c2ccc(C)cc2)OC1 (configuration not stated),-3.75% (inactive)
8,Cc1nnc(SC(C)C(=O)Nc2ccc(S(=O)(=O)NC3CCCCC3)cc2)s1 (configuration not stated),7.56% (inactive)
9,NC(=O)c1ccc(NC(=O)COC(=O)c2c3c(nc4ccccc24)/C(=C\c2ccc4c(c2)OCO4)CCC3)cc1,12.2% (inactive)
10,COc1ccc(N(CC(=O)NC2CCCCCCC2)S(=O)(=O)c2c(C)nn(C)c2C)cc1,-11.2% (inactive)
11,COc1ccc(CCNC(=O)COc2cc(C)cc3oc(=O)c(C)c(C)c23)cc1OC,-16.2% (inactive)
12,CO/N=C/c1cn(-c2ccc(Cl)cc2)nn1,49% (active)
13,CCOC(=O)C1(Cc2ccc(O)cc2)NC(c2ccccc2F)C2C(=O)N(C)C(=O)C21 (configuration not stated),-8.27% (inactive)
14,OC(CNCC1CCCO1)Cn1c2ccc(Br)cc2c2cc(Br)ccc21 (configuration not stated),-10.5% (inactive)
15,O=c1cc(Cl)c2ccccc2n1-c1ccccc1,-10.1% (inactive)
16,Cc1c(C(=O)NCCN2CCOCC2)sc2nc(-c3ccc(F)cc3)cn12,-12.4% (inactive)
17,CN1C(C(=O)NCC2CC2)CC2Cn3c(nc4ccccc43)C21 (configuration not stated),-7.73% (inactive)
18,C/C(=N\NS(=O)(=O)c1cccc([N+](=O)[O-])c1)c1cc2ccccc2o1,12.7% (inactive)
19,Cc1ccc(S(=O)(=O)NCCSC(C)(C)C)cc1,6.35% (inactive)
20,O=C(CCCOc1ccccc1)NCc1ccco1,-2.34% (inactive)
21,COc1ccc(C(=O)NC2CCN(C(=O)Nc3ccc(F)cc3)CC2)cc1,-6.33% (inactive)
22,C/C(=N\NC(=O)Cc1ccccc1[N+](=O)[O-])c1cccnc1,-8.6% (inactive)
23,CCC(C)(C)NC(=O)c1cc([N+](=O)[O-])ccc1N1CCCCC1,38.9% (active)

row,Structure (SMILES),inhibition
1,CC1CCN(c2ccc([N+](=O)[O-])cc2C(N)=O)CC1,-4.82% (inactive)
2,Cc1ccccc1N1CC(C(=O)Nc2ccc(S(=O)(=O)N3CCCC3)cc2)CC1=O (configuration not stated),-17.2% (inactive)
3,CC(Sc1nnc(Cc2ccc([N+](=O)[O-])cc2)o1)C(N)=O (configuration not stated),5.89% (inactive)
4,COc1ccc(C(O)(C2CCCCC2)C(CN2CCCC2)c2ccccc2)cc1 (configuration not stated),-13.6% (inactive)
5,COc1ccc(CNS(=O)(=O)c2ccc(NC(=O)N3CCCCC3)cc2)cc1,1.88% (inactive)
6,COc1cccc(NC(=O)c2ccccc2N(Cc2ccccc2)S(C)(=O)=O)c1,-17.2% (inactive)
7,CC(=O)c1ccccc1NC(=O)C1CC(=O)N(c2ccc3c(c2)OCCO3)C1 (configuration not stated),3.1% (inactive)
8,C#CCOCCOCCOCCNc1nc(N2CCN(C(=O)[C@H](CO)n3cc([C@@H](N)C(C)C)nn3)CC2)nc(N2CCN(C(=O)[C@H](CCC(=O)O)n3cc([C@@H](N)[C@H](C)CC)nn3)CC2)n1,-4.25% (inactive)
9,CCOc1ccc(OCC)c(NC(=O)CCS(=O)(=O)c2ccc(C)cc2)c1,-14.3% (inactive)
10,Cc1cc(C)cc(NC(=O)C(c2ccccc2)N2CCN(CC(=O)N3CCCC3)CC2)c1 (configuration not stated),-12.8% (inactive)
11,CCOc1ccc(-c2noc(CCC(=O)NC3CCCC3)n2)cc1OC,3.89% (inactive)
12,COc1cc([C@H](Cc2ccccc2)NC(C)=O)oc(=O)c1,-11.2% (inactive)
13,CCOC(=O)c1cc2cc3ccccc3cc2oc1=O,65.9% (active)
14,ONC(=Nc1ccccc1)c1ccccc1Cl,-2.68% (inactive)
15,CN1CCN(CC(O)COCc2ccc3c(c2)OCO3)CC1 (configuration not stated),13.9% (inactive)
16,Cc1ccc(S(=O)(=O)N[C@@H](Cc2ccccc2)C(=O)N2CCC(C(=O)N[C@H](C(=O)O)C(C)O)CC2)cc1 (some centres not stated),-16.1% (inactive)
17,CCNC(=O)N1CCCC(C(=O)c2ccc(-c3ccccc3)cc2)C1 (configuration not stated),-11% (inactive)
18,COc1ccc(N(C)C(=O)C2CCN(S(=O)(=O)c3cccc4nsnc34)CC2)cc1,-10.1% (inactive)
19,CCc1ccccc1S(=O)(=O)Cc1ccc(C(=O)NCCc2ccccc2)o1,-14.5% (inactive)
20,c1ccc2cc(CCCc3cc4ccccc4cn3)ncc2c1,21.2% (inactive)
21,O=C1C=C(c2cccc(Br)c2)C[C@@H](c2ccc(F)cc2)C1,63.4% (active)
22,CC(OC(=O)CCc1nc(=O)c2ccccc2n1C)C(=O)NCc1ccc2c(c1)OCO2 (configuration not stated),11.9% (inactive)
23,O=C(CSc1nnc(-c2cccnc2)n1CCc1ccccc1)NCc1ccccc1,-11.6% (inactive)

row,Structure (SMILES),inhibition
1,O=C1C=C(c2cccc(Cl)c2)C[C@@H](c2ccc(F)cc2)C1,37.3% (active)
2,Cc1ccc(NC(=O)CCOc2ccccc2)cc1S(=O)(=O)Nc1ccccc1Cl,-5.34% (inactive)
3,CO[C@@H]1[C@@H](OC(N)=O)[C@@H](O)C(Oc2ccc3c(O)c(NC(=O)c4ccc(O)c(CC=C(C)C)c4)c(=O)oc3c2C)OC1(C)C (some centres not stated),3.42% (inactive)
4,COc1ccc(S(=O)(=O)N2C[C@H]3CON(C)[C@H]3C[C@H]2c2cccc(Br)c2)cc1,4.46% (inactive)
5,CCCCCN(C(=O)NC(=O)Nc1ccccc1OC)S(C)(=O)=O,-5.97% (inactive)
6,O=C(CN1CCSCC1)N/N=C/c1ccc(F)cc1F,-7.29% (inactive)
7,CCCCNC(=O)N1CCN(S(C)(=O)=O)CC1,-13.6% (inactive)
8,Cc1cc(NC(=O)c2ccccc2C)no1,11.3% (inactive)
9,O=C(O)CCC(=O)Nc1ccc(OCC2CCCO2)cc1 (configuration not stated),-5.22% (inactive)
10,O=C(NCc1ccco1)/C(=C/c1cccc([N+](=O)[O-])c1)NC(=O)c1ccco1,5.34% (inactive)
11,COc1ccc(-c2[nH]ncc2CN(C)Cc2cccnc2)c(F)c1,-16.1% (inactive)
12,COc1ccccc1NS(=O)(=O)c1ccc(C)c(C(=O)NCC(c2ccco2)N(C)C)c1 (configuration not stated),-1.08% (inactive)
13,CCOC(=O)N1CCC(=NNC(N)=O)CC1,5.61% (inactive)
14,CN1CCN(S(=O)(=O)c2ccc(Nc3ccc(F)cc3)nc2)CC1,4.04% (inactive)
15,C/C=N/N(c1ccccc1)c1ccccc1,-15.2% (inactive)
16,CCCCNC(=O)N1CCCC(N(C)CCc2ccc(OC)c(OC)c2)C1 (configuration not stated),-14.5% (inactive)
17,CCc1ccc(NC(=O)CN2CCC(C(=O)c3ccc(OC)cc3)CC2)cc1,-11.8% (inactive)
18,CCCCCC1CC(COc2ccccc2)OC1=O (configuration not stated),44.8% (active)
19,COc1ccc(-c2nnc(-c3ccc4ccccc4c3)o2)cc1,-12.7% (inactive)
20,O=C(NCc1cccc(CNC(=O)Nc2cccc(O)c2)c1)Nc1cccc(O)c1,8.11% (inactive)
21,CC(C)=CCC/C(C)=C/C(=O)O,-3.82% (inactive)
22,CC(=O)Nc1ccc(C(=O)OCC(=O)Nc2ccc([N+](=O)[O-])cc2C(F)(F)F)cc1,-15.1% (inactive)
23,N#Cc1cc([N+](=O)[O-])ccc1Oc1cccc(/C=N/NC(=O)c2ccc(Cl)cc2)c1,65.3% (active)
